The text below walks through data of PubChem BioAssay (EPA / NIEHS).

SMILES strings stand for the structures. Activity calls are given as the source filed them. Rule for the calls: active = hit-call score of the fitted dose curve at least 0.9, where 1 is the maximum; inactive = score below 0.9.

Aryl hydrocarbon receptor (Homo sapiens), sequence (P35869 whole entry, looked up): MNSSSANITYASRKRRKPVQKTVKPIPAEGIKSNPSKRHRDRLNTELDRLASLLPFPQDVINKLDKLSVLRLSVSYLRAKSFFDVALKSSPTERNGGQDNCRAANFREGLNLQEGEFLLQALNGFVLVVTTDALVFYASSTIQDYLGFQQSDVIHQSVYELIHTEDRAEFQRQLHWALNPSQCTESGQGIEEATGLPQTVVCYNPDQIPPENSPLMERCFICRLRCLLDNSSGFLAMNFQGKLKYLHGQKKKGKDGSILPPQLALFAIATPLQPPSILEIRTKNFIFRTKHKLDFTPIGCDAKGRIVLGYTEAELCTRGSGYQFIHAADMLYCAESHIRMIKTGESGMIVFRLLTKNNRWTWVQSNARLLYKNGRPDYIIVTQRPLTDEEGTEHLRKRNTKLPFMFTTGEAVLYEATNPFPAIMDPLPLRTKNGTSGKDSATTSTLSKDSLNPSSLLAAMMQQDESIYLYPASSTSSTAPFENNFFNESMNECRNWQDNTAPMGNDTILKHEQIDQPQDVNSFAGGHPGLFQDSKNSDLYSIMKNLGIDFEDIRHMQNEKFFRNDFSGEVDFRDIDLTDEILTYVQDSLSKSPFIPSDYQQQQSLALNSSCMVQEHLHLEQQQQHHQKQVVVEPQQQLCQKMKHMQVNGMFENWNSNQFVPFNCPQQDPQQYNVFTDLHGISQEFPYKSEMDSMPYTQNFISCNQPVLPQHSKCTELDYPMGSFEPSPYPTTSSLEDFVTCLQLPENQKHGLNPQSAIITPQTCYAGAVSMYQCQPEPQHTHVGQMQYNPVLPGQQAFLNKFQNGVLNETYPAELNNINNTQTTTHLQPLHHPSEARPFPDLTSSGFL

For this assay, the target named is Aryl hydrocarbon receptor (Homo sapiens) (UniProt P35869). In words: ATG_Ahr_CIS: Attagene CIS-FACTORIAL HepG2 Assay for human Aryl Hydrocarbon Receptor (Ahr) (AID 2282930). As to conditions: HepG2 AhR cis-factorial reporter transcription; actives raise or lower the signal. As for the experimental part:
ATG_CIS is a cell-based, multiplexed-readout assay that uses HepG2, a human liver cell line, with measurements taken at 24 hours after chemical dosing in a 24-well plate.ATG_Ahr_CIS is one of 52 assay component(s) measured or calculated from the ATG_CIS assay. It is designed to make measurements of mRNA induction, a form of inducible reporter, as detected with fluorescence intensity signals by Reverse transcription polymerase chain reaction (RT-PCR) and Capillary electrophoresis technology.Data from the assay component ATG_Ahr_CIS was analyzed into 1 assay endpoint. This assay endpoint, ATG_Ahr_CIS, was analyzed with bidirectional fitting relative to DMSO as the negative control and baseline of activity. Using a type of inducible reporter, measures of mRNA for gain or loss-of-signal activity can be used to understand the reporter gene at the transcription factor-level as they relate to the gene AHR. Furthermore, this assay endpoint can be referred to as a primary readout, because this assay has produced multiple assay endpoints where this one serves a reporter gene function. To generalize the intended target to other relatable targets, this assay endpoint is annotated to the dna binding intended target family, where the subfamily is basic helix-loop-helix protein.
Human liver HepG2 cells are transiently transfected with multiple reporter transcription units (MRTUs) in 6-well plates using FuGene 6 reagent (Roche; 3 ml FuGene/1 mg DNA). The MRTU constructs are regulated by a cis-regulating element (promoter). […] A major difference between the CIS and TRANS system is that in CIS activities of endogenous TFs are measured, whereas the TRANS assay evaluates changes in activities of exogenous, chimeric NR-Gal4 proteins. […] At the end of 24 hour incubation, total RNA was isolated using TriZol reagent (Invitrogen). The isolated RNA is then reverse-transcribed using oligo(dT) primer and Mo-MLV reverse transcriptase (Invitrogen) with DNAse I (Ambion) treatment for 30 min. The one-tenth of the produced cDNA was amplified by PCR using Taq DNA polymerase (Invitrogen) and two reporter sequence-specific primers. The PCR products were fluorescently labeled by primer extension with 6-arboxyfluorescein (6-FAM) 5'-labeled reporter sequence-specific primer (2 min at 95 C, 20 s at 68 C and 10 min at 72 C) and these products were digested with 5U of HpaI (New England Biolabs) for 2h at 37 C. […] The raw capillary electrophoresis data was processed using Attagraph software (Attagene).
`C[N+](C)(C)CCO`: the molecule was called inactive.

For orientation: AC50 means the concentration at which the activity in the assay is half-maximal. Consider `Nc1ccc(O)c(N)c1`, for which the AC50 is 14.5 µM (active).

Regarding `CC(C)C(=O)OCC=Cc1ccccc1`, the molecule was called inactive.

For `CC(C)COC(=O)c1ccccc1`, the molecule was called inactive.

As for `COc1ccccc1O`, the call was inactive.

As for `CCCCCCCCOC(C)=O`, the molecule was classed as inactive.

In the case of `O=C1OCc2ccccc21`, the molecule was called inactive.

Consider `CCCCCCCCCOS(=O)(=O)O`, for which the molecule was called inactive.

As to `CC(=O)OC/C=C(C)/C=C/C=C(C)/C=C/C1=C(C)CCCC1(C)C`, the molecule was called inactive.

As to `CCC(C)(C)C1CCC(OC)CC1` (stereo not given), the molecule was called inactive.

As to `CC(=O)c1ccc(O)cc1`, the molecule was called inactive.

Take `CCCC[N+](C)(CCCC)CCCC`: the call was inactive.

In the case of `CC(=O)OC(C)(C)C1CC=C(C)CC1` (stereo not given), the AC50 was 8.48 µM (active).

On to `CCO[Si](CC)(OCC)OCC`, for which the call was inactive.

With `COc1cc(OC)c2ccc(=O)oc2c1`, the result was inactive.

Take `OC[C@@H](O)[C@H](O)[C@@H](O)[C@@H](O)CO`: the result was inactive.

`C=C1CC/C=C(\C)CC[C@@H]2[C@@H]1CC2(C)C`: the molecule was called inactive.

Consider `Nc1ccc(N)c([N+](=O)[O-])c1`, for which the AC50 was 3.14 µM (active) [middle of 5 runs].

`CC1=CCC(C(C)C)=CC1`: the molecule was called inactive.

With `CCCCOC(=O)C(C)OC(=O)CCC` (stereo not given), the outcome was inactive.

Regarding `COC(=O)C(C)Oc1ccc(Oc2ncc(C(F)(F)F)cc2Cl)cc1` (stereo not given), the AC50 was 3.09 µM (active).

Regarding `CCC(C)COC(=O)CC(C)C` (stereo not given), the call was inactive.

On to `CC(O)CNCC(C)O` (stereo not given), for which the molecule was classed as inactive.

In the case of `CCCCCCCCCCCCOCCOS(=O)(=O)O`, the result was inactive.

With `CC1=CCC(C(C)(C)O)CC1` (stereo not given), the outcome was inactive.

As for `CCOC(=O)CC1(C)OCC(C)O1` (stereo not given), the result was inactive.

For `Cc1ccncc1`, the outcome was inactive.

Regarding `[O-]/[N+](=N\O)c1ccccc1`, the concentration at half-maximal activity (AC50) is 4.26 µM (active).

In the case of `CCCCCCC(C)O` (stereo not given), the call was inactive.

For the molecule `CC1COC(=O)O1` (stereo not given), the molecule was called inactive.

With `OCC=Cc1ccccc1`, the AC50 is 50.1 µM (active).

Regarding `CCCO[Si](OCCC)(OCCC)OCCC`, the molecule was classed as inactive.

With `CC(C)CCCC(C)(C)O`, the call was inactive.

Turning to `CCCCCC(=O)O[C@]1(C(C)=O)CC[C@H]2[C@@H]3CCC4=CC(=O)CC[C@]4(C)[C@H]3CC[C@@]21C`, the molecule was classed as inactive.

Turning to `CC(=O)CC(C)(C)C1CCCCC1`, the outcome was inactive.

With `CCC(C)(C)C1CCC(=O)CC1`, the molecule was classed as inactive.

Take `CC1=CC[C@@H](C(C)(C)O)CC1`: the molecule was called inactive.

`CCOc1ccc(NC(C)=O)cc1`: the molecule was classed as inactive.

Regarding `C[C@H](CCC(=O)O)[C@H]1CC[C@H]2[C@@H]3CC[C@@H]4C[C@H](O)CC[C@]4(C)[C@H]3CC[C@]12C`, the AC50 is 62.7 µM (active).

As to `C=C(C)CCCC(C)CCO` (stereo not given), the outcome was inactive.
